Measured values from PubChem BioAssay (EPA / NIEHS).
Results filed as inconclusive are left out. The source made the active and inactive calls. How the source made its calls: active means hit-call score of the fitted dose curve at least 0.9, where 1 is the maximum; inconclusive means response in the unintended direction; inactive means score below 0.9.

What was measured:
[1] = biological target: Peroxisome proliferator-activated receptor gamma (Homo sapiens) (UniProt P37231); experiment: ATG_hPPARg_XSP1: Attagene TRANS-FACTORIAL Multi-Species (XSP1) HepG2 Assay for human Peroxisome Proliferator-activated Receptor gamma (PPARg) (AID 2283800)
Method in brief: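 HepG2 cells transiently transfected with GAL4-UAS reporter units carrying chimeric NR-Gal4 proteins; 3 nM 6-alpha-fluorotestosterone present. After 24 h dosing, reporter mRNA quantified by RT-PCR and capillary electrophoresis; gain of signal relative to DMSO.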

[2] = biological target: Nuclear receptor subfamily 1 group I member 2 (Mus musculus) (UniProt O54915); experiment: ATG_mPXR_XSP1: Attagene TRANS-FACTORIAL Multi-Species (XSP1) HepG2 Assay for mouse Pregnane X Receptor (PXR) (AID 2283803)
Method in brief: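 Transiently transfected HepG2 cells expressing a receptor-Gal4 chimera drive a GAL4-UAS reporter; 3 nM 6-alpha-fluorotestosterone included. Reporter mRNA read 24 h post-dose by RT-PCR and capillary electrophoresis; gain of signal relative to DMSO.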

[3] = biological target: human Thyroid hormone Receptor alpha (TRa), THRA (gene 7067) (UniProt P10827); experiment: ATG_hTRa_XSP1: Attagene TRANS-FACTORIAL Multi-Species (XSP1) HepG2 Assay for human Thyroid hormone Receptor alpha (TRa) (AID 2283805)
Method in brief: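 HepG2 cells transiently transfected with GAL4-UAS reporter units expressing chimeric NR-Gal4 proteins, dosed 24 hours with 3 nM 6-alpha-fluorotestosterone present. Reporter mRNA measured by RT-PCR and capillary electrophoresis; gain of signal fitted versus DMSO.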

[4] = system: turtle Thyroid Hormone Receptor, alpha (TRa), gene 101949057; experiment: ATG_trTRa_XSP1: Attagene TRANS-FACTORIAL Multi-Species (XSP1) HepG2 Assay for turtle Thyroid Hormone Receptor, alpha (TRa) (AID 2283806)
Method in brief: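 HepG2 cells transiently transfected with GAL4-UAS reporter units and chimeric receptor-Gal4 constructs, with 3 nM 6-alpha-fluorotestosterone present. Reporter mRNA was quantified 24 h after dosing by RT-PCR, 6-FAM labelling and capillary electrophoresis; gain of signal versus DMSO.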

[5] = biological target: zebrafish Thyroid Hormone Receptor alpha (TRa), thraa (gene 30670) (UniProt Q98867); experiment: ATG_zfTRa_XSP1: Attagene TRANS-FACTORIAL Multi-Species (XSP1) HepG2 Assay for zebrafish Thyroid Hormone Receptor alpha (TRa) (AID 2283807)
Method in brief: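 HepG2 cells transiently transfected with GAL4-UAS reporter units including a zebrafish TRa–Gal4 chimera, dosed 24 h with 3 nM 6-alpha-fluorotestosterone present. Reporter mRNA quantified by RT-PCR and capillary electrophoresis; gain versus DMSO.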

[6] = biological target: human Thyroid hormone Receptor beta (TRb), THRB (gene 7068) (UniProt P10828); experiment: ATG_hTRb_XSP1: Attagene TRANS-FACTORIAL Multi-Species (XSP1) HepG2 Assay for human Thyroid hormone Receptor beta (TRb) (AID 2283808)
Method in brief: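 HepG2 cells transiently transfected with reporter units driving GAL4-UAS reporters for chimeric NR-Gal4 proteins; 24 h chemical exposure with 3 nM 6-alpha-fluorotestosterone present. Reporter mRNA quantified by RT-PCR and capillary electrophoresis, gain of signal versus DMSO.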

[7] = biological target: zebrafish Thyroid Hormone Receptor beta (TRb), thrb (gene 30607) (UniProt Q9PVE4); experiment: ATG_zfTRb_XSP1: Attagene TRANS-FACTORIAL Multi-Species (XSP1) HepG2 Assay for zebrafish Thyroid Hormone Receptor beta (TRb) (AID 2283809)
Method in brief: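 HepG2 cells transiently transfected with multiplexed GAL4-UAS reporter units expressing chimeric zebrafish TRb–Gal4. Dosed 24 h with 3 nM 6-alpha-fluorotestosterone present; reporter mRNA measured by RT-PCR, HpaI digestion and capillary electrophoresis; gain of signal versus DMSO.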

[8] = ATG_XTT_Cytotoxicity_XSP1: Cytotoxicity Assessment in the Attagene TRANS-FACTORIAL Multi-Species (XSP1) HepG2 Assay (AID 2283810)
Method in brief: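 XTT viability readout taken at 24 hours post-dosing in HepG2 liver cells co-treated with 3 nM 6-alpha-fluorotestosterone. Signal loss relative to DMSO controls reflects cytotoxicity.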

[9] = ATG_M_06_XSP2: Attagene TRANS-FACTORIAL Multi-Species (XSP2) HepG2 Assay for M06 Transcription Factor (Internal Marker) (AID 2283811);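 further: hits are increases in signal above the DMSO baseline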
Method in brief: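 HepG2 cells transiently transfected with GAL4-UAS multiple reporter units, medium containing 3 nM 6-alpha-fluorotestosterone and 1.5 nM norgestrel; reporter mRNA measured 24 hours post-dosing by RT-PCR and capillary electrophoresis. Internal background marker, gain of signal vs DMSO.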

[10] = system: turtle Estrogen Receptor (ERa), gene 101933533; experiment: ATG_trERa_XSP2: Attagene TRANS-FACTORIAL Multi-Species (XSP2) HepG2 Assay for turtle Estrogen Receptor (ERa) (AID 2283812);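 further: human HepG2 liver cells transiently expressing turtle ERa-Gal4 chimeric receptor; actives raise reporter signal above DMSO so AC50 reflects agonist activity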
Method in brief: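 HepG2 cells transiently transfected with GAL4-UAS reporter units expressing turtle ERa-Gal4 chimera. Reporter mRNA measured after 24 h dosing by RT-PCR, fluorescent labelling and capillary electrophoresis; gain of signal fitted versus DMSO.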

[11] = biological target: Estrogen receptor beta (Homo sapiens) (UniProt Q92731); experiment: ATG_hERb_XSP2: Attagene TRANS-FACTORIAL Multi-Species (XSP2) HepG2 Assay for human Estrogen Receptor (ERb) (AID 2283813);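 further: actives raise reporter mRNA above DMSO so AC50 reflects agonist induction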
Method in brief: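 HepG2 cells transiently transfected with GAL4-UAS reporter units and chimeric human ERb-Gal4, 24 h exposure. Reporter mRNA quantified by RT-PCR with FAM labelling, HpaI digestion and capillary electrophoresis; gain of signal versus DMSO.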

[12] = biological target: GAL4 Transcription Factor (Internal Marker), GAL4 (gene 855828) (UniProt P04386); experiment: ATG_GAL4_XSP2: Attagene TRANS-FACTORIAL Multi-Species (XSP2) HepG2 Assay for GAL4 Transcription Factor (Internal Marker) (AID 2283814);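 further: GAL4 reporter mRNA background control in MRTU transfected cells not a receptor target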
Method in brief: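 HepG2 cells transiently transfected with GAL4-UAS reporter units, stimulated with 3 nM 6-alpha-fluorotestosterone plus 1.5 nM norgestrel, dosed 24 h. Reporter mRNA by RT-PCR/capillary electrophoresis; gain-of-signal fit versus DMSO, background control.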

[13] = biological target: chicken Estrogen Receptor (ERa), ESR1 (gene 396099) (UniProt P06212); experiment: ATG_chERa_XSP2: Attagene TRANS-FACTORIAL Multi-Species (XSP2) HepG2 Assay for chicken Estrogen Receptor (ERa) (AID 2283817);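 further: actives raise reporter signal above DMSO so AC50 reflects ER activation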
Method in brief: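 Transiently transfected HepG2 cells expressing chimeric chicken ERa-GAL4 reporter units, dosed 24 h with 3 nM 6-alpha-fluorotestosterone and 1.5 nM norgestrel present. Reporter mRNA measured by RT-PCR and capillary electrophoresis; gain-of-signal fitted relative to DMSO.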

[14] = system: zebrafish Estrogen Receptor (ER2a), gene 317734; experiment: ATG_zfER2a_XSP2: Attagene TRANS-FACTORIAL Multi-Species (XSP2) HepG2 Assay for zebrafish Estrogen Receptor (ER2a) (AID 2283818);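 further: hits raise reporter mRNA so AC50 reflects activation of zebrafish ER2a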
Method in brief: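 HepG2 cells transiently transfected with GAL4-UAS reporter units and chimeric zebrafish ER2a-Gal4, exposed 24 h; medium contains 3 nM 6-alpha-fluorotestosterone and 1.5 nM norgestrel. Reporter mRNA quantified by RT-PCR, HpaI digestion, capillary electrophoresis; gain versus DMSO.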

[15] = system: frog Estrogen Receptor (ER), gene 398734; experiment: ATG_frER1_XSP2: Attagene TRANS-FACTORIAL Multi-Species (XSP2) HepG2 Assay for frog Estrogen Receptor (ER) (AID 2283821);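 further: hits raise reporter mRNA above DMSO baseline so potency means agonist or activator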
Method in brief: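 HepG2 cells transiently transfected with GAL4-UAS reporter units expressing a chimeric frog ER-Gal4 protein; 24 h exposure. Reporter mRNA quantified by RT-PCR, fluorescent labelling and capillary electrophoresis; gain of signal fitted against DMSO baseline.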

[16] = system: zebrafish Estrogen Receptor (ER2b), gene 317733; experiment: ATG_zfER2b_XSP2: Attagene TRANS-FACTORIAL Multi-Species (XSP2) HepG2 Assay for zebrafish Estrogen Receptor (ER2b) (AID 2283823);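 further: fitted upward as reporter gain over DMSO so potency reflects activation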
Method in brief: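 Transcriptional induction measured as reporter mRNA (RT-PCR, fluorescent capillary electrophoresis) in transiently transfected HepG2 cells after 24 h dosing; DMSO served as negative control and baseline.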

[17] = system: frog Estrogen Receptor (ER2), gene 100174814; experiment: ATG_frER2_XSP2: Attagene TRANS-FACTORIAL Multi-Species (XSP2) HepG2 Assay for frog Estrogen Receptor (ER2) (AID 2283828)
Method in brief: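 HepG2 cells transiently transfected with multiplexed GAL4-UAS reporter units expressing chimeric frog ER2–Gal4 protein; reporter mRNA measured 24 h after chemical dosing by RT-PCR, fluorescent labeling and capillary electrophoresis. Gain-of-signal fitted relative to DMSO baseline.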

[18] = biological target: Peroxisome proliferator-activated receptor gamma (Homo sapiens) (UniProt P37231); experiment: ATG_hPPARg_XSP2: Attagene TRANS-FACTORIAL Multi-Species (XSP2) HepG2 Assay for human Peroxisome Proliferator-activated Receptor gamma (PPARg) (AID 2283829);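 further: actives raise reporter mRNA above DMSO so AC50 reflects PPARg activation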
Method in brief: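 Human HepG2 cells carried transiently transfected Gal4 reporter units and were treated with chemical for 24 h alongside androgen-receptor stimulants (3 nM 6-alpha-fluorotestosterone, 1.5 nM norgestrel). Reporter transcripts were detected by RT-PCR with capillary electrophoresis, analysed in the positive direction against DMSO.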

[19] = biological target: Nuclear receptor subfamily 1 group I member 2 (Mus musculus) (UniProt O54915); experiment: ATG_mPXR_XSP2: Attagene TRANS-FACTORIAL Multi-Species (XSP1) HepG2 Assay for mouse Pregnane X Receptor (PXR) (AID 2283831)
Method in brief: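 Fluorescence signals from capillary electrophoresis of RT-PCR-amplified reporter mRNA give the readout, gain-of-signal versus DMSO. Transfected HepG2 cells, 24 h dosing, medium contained 3 nM 6-alpha-fluorotestosterone and 1.5 nM norgestrel.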

[20] = biological target: zebrafish Thyroid Hormone Receptor alpha (TRa), thraa (gene 30670) (UniProt Q98867); experiment: ATG_zfTRa_XSP2: Attagene TRANS-FACTORIAL Multi-Species (XSP1) HepG2 Assay for zebrafish Thyroid Hormone Receptor alpha (TRa) (AID 2283832);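 further: actives raise zebrafish TRa-Gal4 reporter transcript above DMSO baseline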
Method in brief: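 HepG2 cells transiently transfected with multiplexed GAL4-UAS reporter units expressing chimeric NR-Gal4 proteins; 24 h after dosing, reporter mRNA measured by RT-PCR, FAM labelling, HpaI digestion and capillary electrophoresis; gain of signal versus DMSO baseline.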

Measured: AC50

Nuclear receptor subfamily 1 group I member 2 (Mus musculus), sequence (O54915 whole entry, looked up, the tested form may be a part): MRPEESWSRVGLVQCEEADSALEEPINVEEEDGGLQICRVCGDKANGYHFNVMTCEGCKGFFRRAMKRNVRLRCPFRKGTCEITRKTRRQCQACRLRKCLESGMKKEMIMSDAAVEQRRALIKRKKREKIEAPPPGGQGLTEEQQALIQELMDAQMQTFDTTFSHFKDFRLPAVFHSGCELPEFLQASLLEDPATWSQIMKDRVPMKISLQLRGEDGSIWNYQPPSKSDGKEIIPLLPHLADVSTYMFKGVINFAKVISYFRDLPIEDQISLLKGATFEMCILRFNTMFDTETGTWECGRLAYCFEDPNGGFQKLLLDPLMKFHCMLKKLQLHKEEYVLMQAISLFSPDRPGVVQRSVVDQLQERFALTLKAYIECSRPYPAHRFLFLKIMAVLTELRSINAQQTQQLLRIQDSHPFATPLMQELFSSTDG
Peroxisome proliferator-activated receptor gamma (Homo sapiens), sequence (P37231 whole entry, looked up, the tested form may be a part): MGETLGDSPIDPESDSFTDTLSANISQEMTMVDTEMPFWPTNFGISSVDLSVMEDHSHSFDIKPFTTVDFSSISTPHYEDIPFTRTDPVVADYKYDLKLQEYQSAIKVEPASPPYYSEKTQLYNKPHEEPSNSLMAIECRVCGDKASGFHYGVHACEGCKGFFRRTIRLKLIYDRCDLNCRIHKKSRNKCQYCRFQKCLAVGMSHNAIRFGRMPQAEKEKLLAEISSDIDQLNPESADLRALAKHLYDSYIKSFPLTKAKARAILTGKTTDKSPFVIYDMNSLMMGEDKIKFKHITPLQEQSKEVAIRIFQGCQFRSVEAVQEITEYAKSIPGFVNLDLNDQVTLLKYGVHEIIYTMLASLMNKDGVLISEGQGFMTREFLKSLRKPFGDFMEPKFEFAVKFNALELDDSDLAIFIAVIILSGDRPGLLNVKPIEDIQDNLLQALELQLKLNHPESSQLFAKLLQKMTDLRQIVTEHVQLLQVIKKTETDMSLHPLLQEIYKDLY
zebrafish Thyroid Hormone Receptor alpha (TRa), thraa (gene 30670), sequence (Q98867 whole entry, looked up, the tested form may be a part): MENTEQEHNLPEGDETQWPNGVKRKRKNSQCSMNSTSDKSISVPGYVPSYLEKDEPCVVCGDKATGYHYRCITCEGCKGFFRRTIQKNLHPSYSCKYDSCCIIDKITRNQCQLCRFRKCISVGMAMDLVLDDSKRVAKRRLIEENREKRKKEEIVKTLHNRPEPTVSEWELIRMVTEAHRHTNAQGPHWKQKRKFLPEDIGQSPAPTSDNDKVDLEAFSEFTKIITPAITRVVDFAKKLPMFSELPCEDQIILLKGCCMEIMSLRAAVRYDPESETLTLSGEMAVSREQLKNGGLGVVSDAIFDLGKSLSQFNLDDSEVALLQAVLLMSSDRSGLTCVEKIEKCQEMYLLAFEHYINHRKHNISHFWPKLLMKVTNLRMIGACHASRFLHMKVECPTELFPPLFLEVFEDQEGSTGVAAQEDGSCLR
GAL4 Transcription Factor (Internal Marker), GAL4 (gene 855828), sequence (P04386 whole entry, looked up, the tested form may be a part): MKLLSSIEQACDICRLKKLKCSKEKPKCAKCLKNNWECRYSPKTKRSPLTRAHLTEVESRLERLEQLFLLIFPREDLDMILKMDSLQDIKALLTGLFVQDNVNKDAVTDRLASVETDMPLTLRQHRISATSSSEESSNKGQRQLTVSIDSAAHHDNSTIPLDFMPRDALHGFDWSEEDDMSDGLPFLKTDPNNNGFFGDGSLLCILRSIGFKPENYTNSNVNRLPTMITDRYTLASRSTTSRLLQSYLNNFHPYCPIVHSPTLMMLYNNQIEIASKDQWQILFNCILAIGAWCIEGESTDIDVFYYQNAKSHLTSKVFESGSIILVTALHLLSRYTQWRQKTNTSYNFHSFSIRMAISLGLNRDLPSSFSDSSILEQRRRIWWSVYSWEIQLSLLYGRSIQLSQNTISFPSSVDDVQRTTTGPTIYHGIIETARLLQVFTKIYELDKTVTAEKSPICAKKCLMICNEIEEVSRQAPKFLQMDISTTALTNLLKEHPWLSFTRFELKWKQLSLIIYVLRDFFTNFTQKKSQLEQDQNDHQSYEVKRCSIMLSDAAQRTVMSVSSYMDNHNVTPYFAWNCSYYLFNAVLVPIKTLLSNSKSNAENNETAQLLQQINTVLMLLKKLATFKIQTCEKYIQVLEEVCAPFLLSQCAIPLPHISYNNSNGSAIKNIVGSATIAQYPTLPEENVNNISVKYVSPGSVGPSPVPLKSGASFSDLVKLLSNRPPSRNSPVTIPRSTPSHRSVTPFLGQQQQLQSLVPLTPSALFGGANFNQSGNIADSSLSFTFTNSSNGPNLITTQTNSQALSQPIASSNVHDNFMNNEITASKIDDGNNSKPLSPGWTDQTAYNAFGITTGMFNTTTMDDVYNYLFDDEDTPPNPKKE
chicken Estrogen Receptor (ERa), ESR1 (gene 396099), sequence (P06212 whole entry, looked up, the tested form may be a part): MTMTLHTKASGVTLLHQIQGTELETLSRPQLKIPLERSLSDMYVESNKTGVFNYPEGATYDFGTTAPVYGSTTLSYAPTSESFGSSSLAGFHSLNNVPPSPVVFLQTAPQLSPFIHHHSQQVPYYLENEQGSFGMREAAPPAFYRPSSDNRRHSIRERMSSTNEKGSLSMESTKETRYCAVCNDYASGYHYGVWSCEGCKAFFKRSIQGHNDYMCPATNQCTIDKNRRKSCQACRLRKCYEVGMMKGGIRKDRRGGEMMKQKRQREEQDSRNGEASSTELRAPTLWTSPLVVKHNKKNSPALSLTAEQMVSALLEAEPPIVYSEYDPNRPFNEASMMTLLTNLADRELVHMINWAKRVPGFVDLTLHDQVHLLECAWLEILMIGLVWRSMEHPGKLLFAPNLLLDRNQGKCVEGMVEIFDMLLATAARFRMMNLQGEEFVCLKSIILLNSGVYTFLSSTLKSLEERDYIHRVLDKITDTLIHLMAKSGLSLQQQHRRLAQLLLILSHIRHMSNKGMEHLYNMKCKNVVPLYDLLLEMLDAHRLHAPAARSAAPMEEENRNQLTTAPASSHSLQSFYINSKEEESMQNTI
zebrafish Thyroid Hormone Receptor beta (TRb), thrb (gene 30607), sequence (Q9PVE4 whole entry, looked up, the tested form may be a part): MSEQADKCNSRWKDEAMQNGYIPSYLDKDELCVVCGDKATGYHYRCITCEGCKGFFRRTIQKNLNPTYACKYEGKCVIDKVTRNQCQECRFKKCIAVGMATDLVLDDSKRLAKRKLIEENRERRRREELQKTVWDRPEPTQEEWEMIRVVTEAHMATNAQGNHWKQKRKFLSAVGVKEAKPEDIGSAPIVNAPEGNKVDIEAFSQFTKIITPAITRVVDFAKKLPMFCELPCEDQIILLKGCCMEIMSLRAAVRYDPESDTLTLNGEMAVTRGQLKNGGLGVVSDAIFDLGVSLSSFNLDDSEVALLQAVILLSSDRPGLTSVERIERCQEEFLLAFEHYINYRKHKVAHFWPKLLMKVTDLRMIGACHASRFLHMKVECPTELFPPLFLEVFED
human Thyroid hormone Receptor alpha (TRa), THRA (gene 7067), sequence (P10827 whole entry, looked up, the tested form may be a part): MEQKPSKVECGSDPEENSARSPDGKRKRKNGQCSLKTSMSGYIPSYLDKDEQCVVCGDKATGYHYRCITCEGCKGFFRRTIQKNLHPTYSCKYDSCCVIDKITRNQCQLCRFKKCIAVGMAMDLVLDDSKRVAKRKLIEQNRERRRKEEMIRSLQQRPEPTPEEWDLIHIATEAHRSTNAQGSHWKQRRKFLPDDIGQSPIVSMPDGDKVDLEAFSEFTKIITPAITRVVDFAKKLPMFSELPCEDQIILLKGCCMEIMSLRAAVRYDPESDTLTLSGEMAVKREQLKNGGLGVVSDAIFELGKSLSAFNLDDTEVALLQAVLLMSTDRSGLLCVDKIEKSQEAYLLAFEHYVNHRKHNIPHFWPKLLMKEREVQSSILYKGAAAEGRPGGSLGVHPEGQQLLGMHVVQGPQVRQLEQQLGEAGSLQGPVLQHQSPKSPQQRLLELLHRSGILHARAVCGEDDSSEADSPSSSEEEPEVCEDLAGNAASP
human Thyroid hormone Receptor beta (TRb), THRB (gene 7068), sequence (P10828 whole entry, looked up, the tested form may be a part): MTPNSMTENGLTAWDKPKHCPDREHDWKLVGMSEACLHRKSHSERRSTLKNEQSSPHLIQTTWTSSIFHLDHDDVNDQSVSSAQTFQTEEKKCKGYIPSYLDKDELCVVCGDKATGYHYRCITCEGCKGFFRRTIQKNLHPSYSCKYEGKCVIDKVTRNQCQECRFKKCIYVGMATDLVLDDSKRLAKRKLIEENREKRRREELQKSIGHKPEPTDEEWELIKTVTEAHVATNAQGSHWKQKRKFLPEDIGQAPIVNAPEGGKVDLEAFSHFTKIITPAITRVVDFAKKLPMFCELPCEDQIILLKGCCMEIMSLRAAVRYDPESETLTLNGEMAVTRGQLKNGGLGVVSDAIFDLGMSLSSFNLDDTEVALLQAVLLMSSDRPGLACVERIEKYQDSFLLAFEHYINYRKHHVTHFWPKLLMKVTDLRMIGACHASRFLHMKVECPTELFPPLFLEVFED
Estrogen receptor beta (Homo sapiens), sequence (Q92731 whole entry, looked up, the tested form may be a part): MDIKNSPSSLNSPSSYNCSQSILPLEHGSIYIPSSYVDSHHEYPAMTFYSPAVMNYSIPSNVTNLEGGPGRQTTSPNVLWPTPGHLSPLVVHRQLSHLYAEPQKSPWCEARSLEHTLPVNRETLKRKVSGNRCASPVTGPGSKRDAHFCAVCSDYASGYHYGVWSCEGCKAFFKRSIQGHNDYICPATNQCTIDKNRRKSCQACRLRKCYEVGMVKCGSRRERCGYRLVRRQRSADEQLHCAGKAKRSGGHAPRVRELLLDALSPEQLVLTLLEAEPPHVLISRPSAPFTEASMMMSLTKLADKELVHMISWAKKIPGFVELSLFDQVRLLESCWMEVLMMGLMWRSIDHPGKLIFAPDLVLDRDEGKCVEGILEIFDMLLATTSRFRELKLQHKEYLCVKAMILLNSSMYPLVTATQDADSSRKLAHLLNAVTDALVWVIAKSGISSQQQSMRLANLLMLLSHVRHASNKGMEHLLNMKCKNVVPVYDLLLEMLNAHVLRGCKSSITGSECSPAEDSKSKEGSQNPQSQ

C[C@]12CC[C@@H]3c4ccc(O)cc4CC[C@H]3[C@@H]1C[C@@H](O)[C@@H]2O
active: [10] 0.0306 µM | [11] 0.0102 µM | [13] 0.0725 µM | [14] 0.1 µM | [16] 0.0308 µM
inactive: all other assays above
